# Test results taken from the supplement of paper PMC10338343.
# ± gives the standard deviation.
# Test system: MILI (PIWIL2) piRISC loaded with L1MC piRNA (26 nt)
# Test: pre-steady-state target cleavage rate (min^-1); guide: L1MC piRNA 5'p-UAACUAAAUACUAUGCAAGCUGUAGG; MIWI and MILI are mouse PIWI proteins and EfPiwi is from a freshwater sponge; tags in brackets are library labels; higher = faster piRNA-guided slicing of the target
# Settings: auxiliary factor: 500 nM mouse GTSF1
# How it was run: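 Active affinity-purified piRISC carrying one synthetic guide (1 nM) was mixed with a transcribed, DNA-blocked target RNA library […] in HEPES–potassium acetate buffer at 33 °C for 0–8 or 0–960 min, with or without 500 nM GTSF1 partner protein. Uncleaved targets were then sequenced and normalised to depth and to weakly complementary targets. Three trials were pooled, and k3 was capped at 0.0001 min^-1. A burst-and-steady-state fit was applied to obtain the pre-steady-state cleavage rate.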
# 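Also: 1 nM active piRISC with 0.1 nM target library at 33 °C single turnover.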
row,Sequence,pre-steady-state target cleavage rate
1,UCCUGGAUGUCCUUGCAUAGUAUUUAUGUUA,0.0185 ± 0.0059
2,UCCUGGAUGUGCUAGCAUAGUAUUUAGAUA,0.0954 ± 0.023
3,UCCUGGAUGUCCUUGCAUAGUAUUUUCAUA,0.0192 ± 0.0081
4,UCCUGGAUGUCGAUGCAUAGUAUUUAGCUUA,0.0496 ± 0.014
5,UCCUGGAUGUCGAUGCAUAGUAUAUUGUUA,0.0249 ± 0.008
6,UCCUGGAUGUCCUUGCAUAGUUUUUAGAUA,0.00584 ± 0.0044
7,UCCUGGUACAGCUUGCAUAGUAUAUAGAAA,0.0845 ± 0.028
8,UCCUGGAUGUCGAUUCAUAGUAUUUAGUUA,0.0157 ± 0.0044
9,UCCUGCUACAGCUUGCAUAGUAAAAACAAA,0.0234 ± 0.01
10,UCCUGGAUGACGAUGCAUAGUAUUUAGUAA,0.128 ± 0.016
11,UCCUGGAUGUGCUUGCAUAGUAAAUAGUAA,0.0121 ± 0.0056
12,UCCUGGUACAGCUUGCAUAGUAUUUGUUA,0.0839 ± 0.022
13,UCCUGCUAGAGCUUGCAUAGUAUUUAGUAA,0.161 ± 0.023
14,UCCUGGAUGUCCAUGCAUAGUAUUUACUUA,0.0292 ± 0.0095
15,UCCUGGUACAGCUUGCAUAGUAUUUUCAUA,0.0352 ± 0.014
16,UCCUGGAACACCUUGCAUAGUAUUUACUUA,0.0546 ± 0.018
17,UCCUGGAACAGCUUGCAUAUAUUUAGUUA,0.0331 ± 0.0059
18,UCCUGGAUCAGCUUGCAAUCUAUUUAGUUA,0.0116 ± 0.0035
19,UCCUGGAUGUCGAACGAUAGUAUUUUAGUUA,< 0.0001

row,Sequence,pre-steady-state target cleavage rate
1,UCCUGGAUGAGCUUGCAUAGUAUUUACUUA,0.0753 ± 0.019
2,UCCUGGAUCACCUUGCAUAGUAUUUUCAAA,0.0586 ± 0.021
3,UCCUGCUACAGCUUGCAUAGAAUUUUCAAA,0.0169 ± 0.0066
4,UCCUCCUACAGCUUGCAUACUUUUUAGUUA,0.00693 ± 0.0043
5,UCCUGGAUGUGCUUGCAAUAGUAUUUAGUUA,0.00398 ± 0.0037
6,UCCUGGAUGAGCUUGCAUACUAUUUACUUA,0.00478 ± 0.0043
7,UCCUGGUACAGCUUGCAUAGUAUGUAGUUA,0.03 ± 0.011
8,UCCUGGAUGAGCUUGUCAUAGUAUUUAGUUA,0.0971 ± 0.013
9,UCCUGGAUCACCUUGCAUAGUAUUUACUUA,0.0587 ± 0.017
10,UCCUGGAUGUCGUUGCAUAGUAUUUACGUUA,0.231 ± 0.064
11,UCCUGGAACAGCUUGCAUAGUUUUUUCAAA,0.00594 ± 0.0037
12,UCCUGGUACAGCUUGCAUACUAUUUAGAAA,0.0227 ± 0.011
13,UCCUGGAACUGCUUGCAUAGUAUUUAGAAA,0.103 ± 0.019
14,UCCUGGAACUGCUUGCAUAGAAUUUAGUUA,0.0556 ± 0.013
15,UCCUGGAACAGCAUGCAUAGUAUUUACUUA,0.221 ± 0.034
16,UCCUGGUACAGCUUGCUUAGUAUUUACUUA,0.191 ± 0.038
17,UCCUGGAUGUCCAUGCAUAGUAUUUAGAUA,0.0163 ± 0.0062
18,UCCUGGAUGUCCUUGCAUAGUAUAUUGUUA,0.0329 ± 0.0079

# Same assay, conditions: auxiliary factor: none (no GTSF1)
row,Sequence,pre-steady-state target cleavage rate
1,UCCUGGAUGUCGUUGCAUAGUUUUAAGUUA,0.0042 ± 0.0022
2,UCCUGGAUGUCGAACGAAAGUAUUUAGUAA,< 0.0001
3,UCCUGGAUGUCGAACCAUAGUCAUUUAGUUA,< 0.0001
